# Experimental data taken from PubChem BioAssay (NCATS).
# Results filed as inconclusive are left out. Calls of active or inactive are those of the source. Unless noted, the call rests on the fitted dose curve.
# Assays:
# [1] = Cell Viability - LYMP1-002 - Assay at 24 hr (AID 993; active means well fitted curve in the direction sought with a large enough effect; an effect the other way counts as inactive or inconclusive; further: on the % scale 0 is the no-effect control and ±100 the full control effect)
# In short: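 Cells plated 2500/well, 5 hr 37 C; compounds added, 24 hr 37 C; CellTiter-Glo added, 30 min RT; luminescence read. Tetraoctylammonium bromide positive control. Hill-equation AC50.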
# [2] = qHTS Assay for Identification of Small Molecule Inducers of Hypoxia Response (AID 2120; active means well fitted curve in the direction sought with a large enough effect in the signal ratio, with a control signal flat, not every such curve was filed as active; the % refers to the signal ratio; further: 0% is about no effect)
# In short: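 ME-180 HRE-bla cells plated in Opti-MEM/0.5% dialyzed FBS, rested 4-5 h, then dosed with compound titrations by pin tool. After 17 h at 37 degrees C, CCF4 dye loaded 2.5 h at RT; 460/530 nm ratio gave %Activity and AC50.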
# [3] = molecular target: Estrogen receptor (Homo sapiens) (UniProt P03372); assay: qHTS assay for small molecule antagonists of estrogen receptor alpha signaling (AID 588513; active means well fitted curve in the direction sought with a large enough effect in the signal ratio, with a control signal flat, not every such curve was filed as active; the % refers to the signal ratio; further: on the % scale 0 is the no-effect control and ±100 the full control effect)
# Chain of Estrogen receptor (Homo sapiens) (P03372 whole entry, looked up): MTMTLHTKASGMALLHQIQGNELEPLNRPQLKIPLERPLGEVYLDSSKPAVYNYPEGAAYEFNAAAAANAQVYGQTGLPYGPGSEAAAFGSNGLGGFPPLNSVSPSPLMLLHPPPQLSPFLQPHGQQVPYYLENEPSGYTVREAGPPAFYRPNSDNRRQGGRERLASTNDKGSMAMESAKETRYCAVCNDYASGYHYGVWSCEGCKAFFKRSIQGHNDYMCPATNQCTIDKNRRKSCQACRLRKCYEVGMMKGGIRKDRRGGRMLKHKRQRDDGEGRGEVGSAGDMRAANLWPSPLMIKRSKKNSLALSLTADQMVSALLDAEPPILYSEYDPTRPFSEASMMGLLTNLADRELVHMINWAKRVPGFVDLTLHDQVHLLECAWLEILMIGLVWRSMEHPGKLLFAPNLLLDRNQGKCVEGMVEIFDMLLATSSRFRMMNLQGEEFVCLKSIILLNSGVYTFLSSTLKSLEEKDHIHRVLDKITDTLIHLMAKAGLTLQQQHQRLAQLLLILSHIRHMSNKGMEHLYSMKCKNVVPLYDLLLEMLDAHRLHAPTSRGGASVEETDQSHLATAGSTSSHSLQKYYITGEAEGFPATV
# In short: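 ER-alpha-UAS-bla GripTite HEK 293 cells in medium with 2% charcoal/dextran-treated FBS were preincubated 4 h at 37 C, dosed with compound (1:2 titration), stimulated with 0.5nM 17-beta-estradiol for 18 h, then read by CCF4 beta-lactamase fluorescence.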
# [4] = molecular target: Glucocorticoid receptor (Homo sapiens) (UniProt P04150); assay: qHTS assay for small molecule agonists of glucocorticoid receptor signaling (AID 588532; active means well fitted curve in the direction sought with a large enough effect in the signal ratio, with a control signal flat; the % refers to the signal ratio;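 further: 100% = dexamethasone at 0.1 µM and 0% = DMSO only wells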); conditions: HeLa MMTV-bla, beta-lactamase ratio, agonist, 18 h; stronger effect = higher value; percent of dexamethasone control, DMSO zero
# Chain of Glucocorticoid receptor (Homo sapiens) (P04150 whole entry, looked up): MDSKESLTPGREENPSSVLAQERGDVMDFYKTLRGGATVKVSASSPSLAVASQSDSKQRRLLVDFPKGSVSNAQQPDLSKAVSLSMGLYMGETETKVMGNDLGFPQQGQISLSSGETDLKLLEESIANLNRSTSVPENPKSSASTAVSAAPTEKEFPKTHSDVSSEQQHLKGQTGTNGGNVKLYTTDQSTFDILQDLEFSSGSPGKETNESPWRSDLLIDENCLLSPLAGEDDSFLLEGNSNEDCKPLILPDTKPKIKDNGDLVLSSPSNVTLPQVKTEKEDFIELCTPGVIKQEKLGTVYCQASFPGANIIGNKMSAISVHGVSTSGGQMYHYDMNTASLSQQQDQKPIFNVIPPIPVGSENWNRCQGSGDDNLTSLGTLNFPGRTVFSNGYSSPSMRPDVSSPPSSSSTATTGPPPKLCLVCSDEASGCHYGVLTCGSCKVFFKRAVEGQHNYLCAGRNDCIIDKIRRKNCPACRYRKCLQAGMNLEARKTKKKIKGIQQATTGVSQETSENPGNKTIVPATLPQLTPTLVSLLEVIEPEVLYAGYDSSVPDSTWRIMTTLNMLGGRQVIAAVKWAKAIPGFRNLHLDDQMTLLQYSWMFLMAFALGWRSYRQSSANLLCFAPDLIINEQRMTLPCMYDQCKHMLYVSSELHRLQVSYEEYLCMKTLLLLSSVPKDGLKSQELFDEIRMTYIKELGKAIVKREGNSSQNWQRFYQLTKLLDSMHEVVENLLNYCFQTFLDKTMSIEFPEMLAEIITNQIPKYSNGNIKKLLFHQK
# In short: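 Quantitative HTS using CellSensor MMTV-bla HeLa cells in charcoal/dextran-treated serum; compounds tested up to 92 uM. After 18 h at 37 C, CCF4 dye reported reporter induction.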
# [5] = molecular target: Glucocorticoid receptor (Homo sapiens) (UniProt P04150); assay: qHTS assay for small molecule antagonists of glucocorticoid receptor signaling (AID 588533; active means well fitted inhibition curve with a large enough effect in the signal ratio, with a control signal flat, not every such curve was filed as active; the % refers to the signal ratio;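 further: cells stimulated with 2 nM dexamethasone as agonist; on the % scale 0 is the no-effect control and ±100 the full control effect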)
# In short: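 Antagonist-mode qHTS: compound titrations added to GRE-bla HeLa cells, then dexamethasone 2 nM final; 18 h, 37 C. CCF4 FRET fluorescence normalized to dexamethasone and DMSO; IC50 from Hill fit.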
# [6] = qHTS assay for small molecule antagonists of peroxisome proliferator-activated receptor delta signaling (AID 588535; active means well fitted inhibition curve with a large enough effect in the signal ratio, with a control signal flat, not every such curve was filed as active; the % refers to the signal ratio;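 on max response: cells co-treated with a PPAR-delta agonist as stimulator during compound exposure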); conditions: HEK293T PPARd-UAS-bla, beta-lactamase FRET ratio, 18 h; 460 nm channel
# In short: (§1)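 HEK293T PPAR-delta-UAS-bla cells, 4000/well, 2% charcoal/dextran FBS; 5 h 37 C; cpd titration; 18 h 37 C; CCF4 2 h RT; FI 460/530 nm; Hill fit → IC50, efficacy.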
# [7] = molecular target: Peroxisome proliferator-activated receptor delta (Homo sapiens) (UniProt Q03181); assay: as above
# Chain of Peroxisome proliferator-activated receptor delta (Homo sapiens) (Q03181 whole entry, looked up): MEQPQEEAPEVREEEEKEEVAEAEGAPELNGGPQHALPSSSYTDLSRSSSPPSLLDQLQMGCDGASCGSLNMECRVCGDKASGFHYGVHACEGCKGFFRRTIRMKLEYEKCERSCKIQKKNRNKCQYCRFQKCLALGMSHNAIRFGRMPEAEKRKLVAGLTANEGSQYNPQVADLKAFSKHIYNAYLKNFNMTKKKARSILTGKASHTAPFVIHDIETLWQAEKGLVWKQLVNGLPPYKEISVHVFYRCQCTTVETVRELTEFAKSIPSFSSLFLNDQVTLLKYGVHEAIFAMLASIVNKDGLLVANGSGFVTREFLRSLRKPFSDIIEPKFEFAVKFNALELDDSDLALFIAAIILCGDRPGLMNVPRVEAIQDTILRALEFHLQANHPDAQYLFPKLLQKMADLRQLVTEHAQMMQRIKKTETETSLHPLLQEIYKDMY
# In short: as §1
# [8] = molecular target: Peroxisome proliferator-activated receptor gamma (Homo sapiens) (UniProt P37231); assay: qHTS assay for small molecule agonists of peroxisome proliferator-activated receptor gamma signaling (AID 588536; active means well fitted curve in the direction sought with a large enough effect in the signal ratio, with a control signal flat, not every such curve was filed as active; the % refers to the signal ratio;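 further: 0% = DMSO basal wells and 100% = rosiglitazone at 2 µM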)
# Chain of Peroxisome proliferator-activated receptor gamma (Homo sapiens) (P37231 whole entry, looked up): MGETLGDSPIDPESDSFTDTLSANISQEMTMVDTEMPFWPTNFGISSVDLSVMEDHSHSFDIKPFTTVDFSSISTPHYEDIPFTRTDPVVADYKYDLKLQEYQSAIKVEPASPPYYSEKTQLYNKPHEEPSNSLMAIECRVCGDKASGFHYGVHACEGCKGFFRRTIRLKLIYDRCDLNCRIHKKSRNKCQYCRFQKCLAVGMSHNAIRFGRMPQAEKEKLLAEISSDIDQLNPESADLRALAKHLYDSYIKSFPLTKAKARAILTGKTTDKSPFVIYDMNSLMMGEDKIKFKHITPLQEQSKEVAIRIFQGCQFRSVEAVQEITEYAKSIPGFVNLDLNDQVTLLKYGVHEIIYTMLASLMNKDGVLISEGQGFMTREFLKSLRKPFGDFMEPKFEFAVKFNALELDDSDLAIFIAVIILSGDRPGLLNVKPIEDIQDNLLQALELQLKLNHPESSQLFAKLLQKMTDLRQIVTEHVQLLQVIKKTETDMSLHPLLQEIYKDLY
# In short: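 GeneBLAzer PPAR-gamma-UAS-bla HEK293 cells in 1% charcoal/dextran-treated FBS medium were treated 16 h at 37 C with compounds. Beta-lactamase activity was read by CCF4 ratio (460/530 nm). Response was normalized to 2 uM rosiglitazone (100%) and DMSO, then Hill-fitted for EC50 and efficacy.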
# [9] = molecular target: Vitamin D3 receptor (Homo sapiens) (UniProt P11473); assay: qHTS assay for small molecule antagonists of vitamin D receptor signaling (AID 588541);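 further: receptor activated by calcitriol during compound treatment; on the % scale 0 is the no-effect control and ±100 the full control effect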
# Chain of Vitamin D3 receptor (Homo sapiens) (P11473 whole entry, looked up): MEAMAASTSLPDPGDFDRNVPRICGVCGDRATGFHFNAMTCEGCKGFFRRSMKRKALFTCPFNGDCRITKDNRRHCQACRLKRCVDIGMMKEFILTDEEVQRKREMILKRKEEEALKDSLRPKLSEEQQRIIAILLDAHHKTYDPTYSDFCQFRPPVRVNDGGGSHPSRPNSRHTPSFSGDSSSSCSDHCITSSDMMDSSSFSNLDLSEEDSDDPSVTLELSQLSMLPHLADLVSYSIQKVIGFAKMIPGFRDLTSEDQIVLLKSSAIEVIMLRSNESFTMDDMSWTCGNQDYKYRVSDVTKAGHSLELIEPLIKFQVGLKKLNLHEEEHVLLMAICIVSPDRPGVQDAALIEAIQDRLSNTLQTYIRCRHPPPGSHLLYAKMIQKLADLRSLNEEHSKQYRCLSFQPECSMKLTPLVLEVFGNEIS
# In short: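 Antagonist-mode beta-lactamase reporter assay: HEK293T VDR-UAS-bla cells were exposed to titrated compound alongside 1-alpha,25-dihydroxyvitamin D3 at 3 nM final for 16 h. Values were normalized to the 50 nM agonist control and DMSO basal, with IC50 and efficacy from Hill equation fits.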
# [10] = molecular target: Vitamin D3 receptor (Homo sapiens) (UniProt P11473); assay: qHTS assay for small molecule agonists of vitamin D receptor signaling (AID 588543);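 further: 0% = DMSO basal and 100% = reference agonist control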
# In short: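 GeneBLAzer VDR-UAS-bla HEK293T cells in 2% charcoal-stripped FBS medium were dosed with compound titrations for 16 h at 37 °C; CCF4 β-lactamase readout (405 nm ex, 460/530 nm em). EC50 and efficacy from Hill fits, normalized to 50 nM calcitriol (100%) and DMSO (0%).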
# [11] = qHTS assay for small molecule agonists of retinoid X receptor alpha signaling (AID 588544); conditions: HEK293T RXRa-UAS-bla, beta-lactamase reporter, 18 h; 530 nm emission
# [12] = qHTS Assay for Lipid Storage Modulators (AID 1519); conditions: Drosophila S3 cells, BODIPY lipid droplet/cell ratio, laser cytometry, cells loaded with oleic acid
# In short: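 Cells seeded at 5,000 per well were treated with compounds over a concentration series and loaded with oleic acid (400 uM, as added). Lipid droplet fluorescence (488 nm excitation, 500-530 nm channel) was read by laser-scanning cytometry and normalized to 20 uM Triacsin C.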
# [13] = molecular target: Ubiquitin carboxyl-terminal hydrolase 1 (Homo sapiens) (UniProt O94782); assay: Inhibitors of USP1/UAF1: Pilot qHTS (AID 504865; active means well fitted curve in the direction sought with a large enough effect; an effect the other way counts as inactive or inconclusive;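 further: rhodamine fluorescence freed from ubiquitin-rhodamine substrate followed over time; top concentration of the series differs between compounds; on the % scale 0 is the no-effect control and ±100 the full control effect; nearly all actives have a fitted effect of over 35% in size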)
# Chain of Ubiquitin carboxyl-terminal hydrolase 1 (Homo sapiens) (O94782 whole entry, looked up): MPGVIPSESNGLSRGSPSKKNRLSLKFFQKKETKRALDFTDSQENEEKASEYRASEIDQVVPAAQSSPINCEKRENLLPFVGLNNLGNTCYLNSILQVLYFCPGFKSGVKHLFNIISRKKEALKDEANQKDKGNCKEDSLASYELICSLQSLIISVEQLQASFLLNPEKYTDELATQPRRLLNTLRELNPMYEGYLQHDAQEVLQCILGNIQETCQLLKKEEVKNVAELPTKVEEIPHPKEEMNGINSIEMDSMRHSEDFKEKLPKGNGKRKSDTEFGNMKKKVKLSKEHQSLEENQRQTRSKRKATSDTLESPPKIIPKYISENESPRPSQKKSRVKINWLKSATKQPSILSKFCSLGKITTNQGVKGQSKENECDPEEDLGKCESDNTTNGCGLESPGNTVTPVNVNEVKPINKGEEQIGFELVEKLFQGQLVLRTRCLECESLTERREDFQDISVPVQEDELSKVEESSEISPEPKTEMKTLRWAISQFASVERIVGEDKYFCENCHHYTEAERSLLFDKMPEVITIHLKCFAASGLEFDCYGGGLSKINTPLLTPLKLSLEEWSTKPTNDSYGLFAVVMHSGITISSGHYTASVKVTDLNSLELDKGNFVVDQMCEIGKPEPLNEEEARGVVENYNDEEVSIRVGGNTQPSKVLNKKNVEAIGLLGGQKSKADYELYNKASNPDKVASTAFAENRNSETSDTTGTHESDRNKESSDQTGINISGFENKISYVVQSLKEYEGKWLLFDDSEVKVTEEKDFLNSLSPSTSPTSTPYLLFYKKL
# In short: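 USP1/UAF1 complex (1nM) preincubated with compound 15 min at room temperature, then Ub-Rho substrate (150nM final) added. Fluorescence read kinetically at 480/540 nm, 6 reads every 60 seconds. Buffer: 50mM HEPES pH 7.8, 0.5mM EDTA, 0.1 mg/ml BSA, 1mM TCEP, 0.01% Tween-20.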
# [14] = Cell Viability - LYMP1-002 - Assay at 40 hr (AID 994; active means well fitted curve in the direction sought with a large enough effect; an effect the other way counts as inactive or inconclusive;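 further: 0% = DMSO only and full inhibition = 92 µM tetraoctylammonium bromide; nearly all actives have a fitted effect of over 60% in size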)
# In short: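 Luminescent ATP signal served as the viability readout, with decreases taken as toxicity. Cells were treated with compounds across a concentration range for 40 hours at 37 C, and AC50 values came from standard Hill modeling.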
# [15] = molecular target: Estrogen receptor (Homo sapiens) (UniProt P03372); assay: qHTS assay for small molecule agonists of estrogen receptor alpha signaling (AID 588514);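 further: 0% = vehicle only and 100% = reference agonist; nearly all actives have a fitted effect of over 70% in size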
# In short: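 Cells were plated at 5000/well, incubated 4 hrs at 37 C, dosed with compound titration series, incubated 18 hrs at 37 C, loaded with CCF4 dye for 2 hrs at RT, then fluorescence was read.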
# [16] = molecular target: Androgen receptor (Homo sapiens) (UniProt P10275); assay: qHTS assay for small molecule agonists of androgen receptor signaling (AID 588515; active means well fitted curve in the direction sought with a large enough effect in the signal ratio, with a control signal flat; the % refers to the signal ratio; further: on the % scale 0 is the no-effect control and ±100 the full control effect); conditions: AR-UAS-bla HEK293, beta-lactamase ratio, agonist 16 h; stronger effect = higher value
# Chain of Androgen receptor (Homo sapiens) (P10275 whole entry, looked up): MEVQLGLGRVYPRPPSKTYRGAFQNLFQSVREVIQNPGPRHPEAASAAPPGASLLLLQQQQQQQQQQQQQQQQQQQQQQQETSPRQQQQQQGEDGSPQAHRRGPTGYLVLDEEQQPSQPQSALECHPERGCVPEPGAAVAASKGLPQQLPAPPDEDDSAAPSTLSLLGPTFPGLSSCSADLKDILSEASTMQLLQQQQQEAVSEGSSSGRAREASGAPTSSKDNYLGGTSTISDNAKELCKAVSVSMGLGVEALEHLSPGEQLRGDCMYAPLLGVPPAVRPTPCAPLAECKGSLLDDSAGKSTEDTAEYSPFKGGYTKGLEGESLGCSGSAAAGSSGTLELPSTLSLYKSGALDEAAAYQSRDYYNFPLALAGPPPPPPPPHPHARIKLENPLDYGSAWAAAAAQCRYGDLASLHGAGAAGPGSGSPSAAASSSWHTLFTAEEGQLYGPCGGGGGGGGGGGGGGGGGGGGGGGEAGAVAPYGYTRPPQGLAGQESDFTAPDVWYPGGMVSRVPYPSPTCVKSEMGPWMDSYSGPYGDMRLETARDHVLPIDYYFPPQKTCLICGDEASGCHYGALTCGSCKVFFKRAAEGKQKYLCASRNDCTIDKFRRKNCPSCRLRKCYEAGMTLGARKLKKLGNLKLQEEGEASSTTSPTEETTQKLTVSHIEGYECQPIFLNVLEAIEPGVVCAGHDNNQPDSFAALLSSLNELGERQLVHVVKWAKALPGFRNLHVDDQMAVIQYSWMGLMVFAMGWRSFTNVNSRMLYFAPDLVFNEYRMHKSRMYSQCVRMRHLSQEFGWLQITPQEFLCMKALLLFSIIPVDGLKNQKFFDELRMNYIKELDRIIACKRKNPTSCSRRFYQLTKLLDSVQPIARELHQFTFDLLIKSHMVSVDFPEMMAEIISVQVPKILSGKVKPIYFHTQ
# In short: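 EC50 and efficacy came from Hill fits of titrations (up to 92 uM) normalized to 30 nM R1881 as 100% and DMSO as 0%. Compound exposure was 16 h at 37 C on AR-UAS-bla HEK293 cells, with a 405/460/530 nm CCF4 fluorescence read.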
# [17] = molecular target: DNA dC->dU-editing enzyme APOBEC-3G (Homo sapiens) (UniProt Q9HC16); assay: qHTS for inhibitors of Vif-A3G interactions: Validation (AID 588379; active means well fitted curve in the direction sought with a large enough effect; an effect the other way counts as inactive or inconclusive; further: 0% is about no effect)
# Chain of DNA dC->dU-editing enzyme APOBEC-3G (Homo sapiens) (Q9HC16 whole entry, looked up): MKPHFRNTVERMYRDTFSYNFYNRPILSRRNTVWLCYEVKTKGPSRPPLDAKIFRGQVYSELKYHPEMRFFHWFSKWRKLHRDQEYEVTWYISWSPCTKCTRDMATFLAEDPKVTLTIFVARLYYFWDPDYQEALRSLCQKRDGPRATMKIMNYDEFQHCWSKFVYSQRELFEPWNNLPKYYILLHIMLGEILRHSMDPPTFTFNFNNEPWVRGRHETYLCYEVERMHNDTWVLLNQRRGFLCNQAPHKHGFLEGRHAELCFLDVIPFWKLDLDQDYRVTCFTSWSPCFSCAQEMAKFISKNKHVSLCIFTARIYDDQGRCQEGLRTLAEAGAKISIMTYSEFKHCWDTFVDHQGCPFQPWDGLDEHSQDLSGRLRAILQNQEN
# In short: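 HeLa cells stably expressing Vif and A3G-eYFP, 700 cells/well, incubated overnight at 37 deg C, then exposed to compound overnight at 37 deg C. Inhibition of Vif-mediated degradation read as increased yellow fluorescence (Ex 488/Em 500-530) by laser-scanning cytometry.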
# [18] = measured here: cell count channel max response
# [19] = measured here: lipid channel max response
structure (smiles),measurement,setting,value
Nc1ccccc1N,outcome,[1],inactive
same,outcome,[2],inactive
same,outcome,[3],inactive
same,activation,[4],10.6% (inactive)
same,outcome,[5],inactive
same,max response,[6],-23.4%
same,outcome,[7],inactive
same,outcome,[8],inactive
same,outcome,[9],inactive
same,outcome,[10],inactive
same,max response,[11],12.1%
CC(C)C(N)C(=O)OCCOCn1cnc2c(=O)[nH]c(N)nc21 (configuration not stated),"activity change, negative = inhibition",[12]; at 57.5 µM (top of the series),7.31% (inactive)
same,max response,[12]; [18],9.47%
same,max response,[12]; [19],21.7%
same,outcome,[13],inactive
CC(=O)O[C@@H]1CC(C)=C2[C@H]1[C@H](C)CC[C@H]2/C=C(\C)C(=O)O,outcome,[1],inactive
same,outcome,[14],inactive
same,outcome,[2],inactive
same,outcome,[3],inactive
same,outcome,[15],inactive
same,activation,[16],-3.27% (inactive)
same,activation,[4],9.44% (inactive)
same,outcome,[5],inactive
same,outcome,[8],inactive
same,outcome,[9],inactive
same,outcome,[10],inactive
same,max response,[11],12.6%
COc1ccc2c(OC)c3ccoc3nc2c1OC,"activity change, negative = inhibition",[12]; at 25.7 µM (top of the series),-9.25% (inactive)
same,max response,[12]; [18],0.385%
same,max response,[12]; [19],-6.85%
same,outcome,[13],inactive
same,outcome,[17],inactive
